# ± gives the standard deviation of the averaged measurements.
# Experiments:
# [1] = test system: DLD1; test: cell viability (CellTiter-Glo) relative to plate median (fraction of plate median); higher = more viable cells; details: 5 µM; treatment time 24 h; reporter: 7TFP
# How it was run: (§1)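 Per-well firefly luciferase or CellTiterGlo luminescence, normalised to the plate median, is what is reported. It was measured in colorectal cancer cells with stable lentiviral TCF/Wnt firefly luciferase reporters after a 24 h treatment with library compounds at a final 5 µM. The mean of two independent replicates is given.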
# [2] = test system: HCT116; test: as above; details: 5 µM; treatment time 24 h; reporter: TCF4/Wnt
# How it was run: as §1
# [3] = test system: SW480; test: as above; details: 5 µM; treatment time 24 h; reporter: 7TFP
# How it was run: as §1
# [4] = test system: DLD1; test: TCF/Wnt firefly luciferase reporter signal relative to plate median (fraction of plate median); higher = higher Wnt reporter signal; details: 5 µM; treatment time 24 h; reporter: 7TFP
# How it was run: as §1
# [5] = test system: SW480; test: as above; details: 5 µM; treatment time 24 h; reporter: 7TFP
# How it was run: as §1
compound,measurement,setting,value
CC1(C)O[C@@H]2C[C@H]3[C@@H]4CCC5=CC(=O)C=C[C@]5(C)[C@H]4[C@@H](O)C[C@]3(C)[C@]2(C(=O)CO)O1,cell viability,[1],0.999 ± 0.03
same,cell viability,[2],1.06 ± 0.05
same,cell viability,[3],0.977 ± 0.033
same,TCF/Wnt firefly luciferase reporter signal,[4],0.979 ± 0.086
same,TCF/Wnt firefly luciferase reporter signal,[5],0.9755 ± 0.0078
CCCCCC1C(=O)CCC1CC(=O)O (stereo not given),cell viability,[1],1.02 ± 0.25
same,cell viability,[2],1.2 ± 0.18
same,cell viability,[3],1.105 ± 0.0071
same,TCF/Wnt firefly luciferase reporter signal,[4],1.06 ± 0.099
same,TCF/Wnt firefly luciferase reporter signal,[5],1.04 ± 0.058
CN1[C@@H]2CC[C@H]1C[C@@H](OC(c1ccccc1)c1ccccc1)C2,cell viability,[1],1.03 ± 0.014
same,cell viability,[2],1.12 ± 0.014
same,cell viability,[3],1.05 ± 0.05
same,TCF/Wnt firefly luciferase reporter signal,[4],0.929 ± 0.16
same,TCF/Wnt firefly luciferase reporter signal,[5],0.982 ± 0.12
CCN1CCN(C(=O)N[C@@H](C(=O)N[C@@H]2C(=O)N3[C@@H]2SC(C)(C)[C@@H]3C(=O)O)c2ccccc2)C(=O)C1=O,cell viability,[1],0.994 ± 0.0085
same,cell viability,[2],0.993 ± 0.039
same,cell viability,[3],1.02 ± 0.039
same,TCF/Wnt firefly luciferase reporter signal,[4],1.05 ± 0.014
same,TCF/Wnt firefly luciferase reporter signal,[5],1.03 ± 0.086
CC1(C)O[C@@H]2C[C@H]3[C@@H]4C[C@H](F)C5=CC(=O)CC[C@]5(C)[C@H]4[C@@H](O)C[C@]3(C)[C@]2(C(=O)CO)O1,cell viability,[1],1.01 ± 0.025
same,cell viability,[2],1.025 ± 0.0071
same,cell viability,[3],1.02 ± 0.047
same,TCF/Wnt firefly luciferase reporter signal,[4],0.949 ± 0.087
same,TCF/Wnt firefly luciferase reporter signal,[5],1.04 ± 0.073
CC1(C)CC[C@]2(C(=O)O)CC[C@]3(C)C(=CC[C@@H]4[C@@]5(C)CC[C@H](O)[C@@](C)(CO)[C@@H]5CC[C@]43C)[C@@H]2C1,cell viability,[1],0.995 ± 0.16
same,cell viability,[2],1.025 ± 0.0071
same,cell viability,[3],1.01 ± 0.04
same,TCF/Wnt firefly luciferase reporter signal,[4],0.99 ± 0.042
same,TCF/Wnt firefly luciferase reporter signal,[5],0.975 ± 0.078
CCC(=O)C1(C)OC1C(C)CC(C)C1OC(=O)CC2(O)CC=C(C)C(O2)/C(C)=C/CCCC(OC2CC(OC(N)=O)C(O)C(C)O2)/C=C/C(C)C(O)C1C (stereo not given) [Irumamycin],cell viability,[1],1.07 ± 0.099
same,cell viability,[2],1.04 ± 0.035
same,cell viability,[3],1 ± 0.025
same,TCF/Wnt firefly luciferase reporter signal,[4],1.07 ± 0.078
same,TCF/Wnt firefly luciferase reporter signal,[5],1.02 ± 0.034
"COc1cc(C(N)=O)ccc1O [4-Hydroxy-3-methoxy-benzoic acid amide, Vanillic acid amide]",cell viability,[1],0.953 ± 0.032
same,cell viability,[2],1.125 ± 0.0071
same,cell viability,[3],1.06 ± 0.014
same,TCF/Wnt firefly luciferase reporter signal,[4],1.06 ± 0.086
same,TCF/Wnt firefly luciferase reporter signal,[5],0.942 ± 0.064
Cc1cc(=O)[nH]c(=S)[nH]1,cell viability,[1],1.07 ± 0.05
same,cell viability,[2],1.01 ± 0.072
same,cell viability,[3],0.979 ± 0.018
same,TCF/Wnt firefly luciferase reporter signal,[4],1.07 ± 0.071
same,TCF/Wnt firefly luciferase reporter signal,[5],0.9835 ± 0.0064
C=CC[S+]([O-])C[C@H](N)C(=O)O (stereo not given in full),cell viability,[1],0.984 ± 0.018
same,cell viability,[2],0.903 ± 0.079
same,cell viability,[3],0.96 ± 0.016
same,TCF/Wnt firefly luciferase reporter signal,[4],0.986 ± 0.091
same,TCF/Wnt firefly luciferase reporter signal,[5],1.05 ± 0.042
CC1(C)O[C@@H]2C[C@H]3[C@@H]4CCC5=CC(=O)CC[C@]5(C)[C@@]4(F)[C@@H](O)C[C@]3(C)[C@]2(C(=O)CCl)O1,cell viability,[1],0.921 ± 0.12
same,cell viability,[2],0.925 ± 0.074
same,cell viability,[3],0.977 ± 0.061
same,TCF/Wnt firefly luciferase reporter signal,[4],0.927 ± 0.042
same,TCF/Wnt firefly luciferase reporter signal,[5],1.01 ± 0.066
O=C(O)c1cc(O)c2c(c1)C(=O)c1cc(O)cc(O)c1C2=O,cell viability,[1],0.873 ± 0.11
same,cell viability,[2],0.866 ± 0.057
same,cell viability,[3],0.991 ± 0.013
same,TCF/Wnt firefly luciferase reporter signal,[4],0.926 ± 0.22
same,TCF/Wnt firefly luciferase reporter signal,[5],1.12 ± 0.11
CCCCC[C@H](CC(=O)O)C(=O)O,cell viability,[1],0.996 ± 0.091
same,cell viability,[2],0.953 ± 0.095
same,cell viability,[3],0.974 ± 0.03
same,TCF/Wnt firefly luciferase reporter signal,[4],1.15 ± 0.085
same,TCF/Wnt firefly luciferase reporter signal,[5],1.03 ± 0.021
C[C@H]1C(=O)CC[C@@H]2[C@]1(C)CC[C@H]1[C@@]2(C)CC[C@@]2(C)[C@@H]3CC(C)(C)CC[C@]3(C)CC[C@]12C,cell viability,[1],1.04 ± 0.014
same,cell viability,[2],0.983 ± 0.052
same,cell viability,[3],0.9995 ± 0.00071
same,TCF/Wnt firefly luciferase reporter signal,[4],0.95 ± 0.042
same,TCF/Wnt firefly luciferase reporter signal,[5],0.88 ± 0.09
CC(N)C12CC3CC(CC(C3)C1)C2 (stereo not given),cell viability,[1],1.02 ± 0.028
same,cell viability,[2],0.986 ± 0.02
same,cell viability,[3],0.977 ± 0.025
same,TCF/Wnt firefly luciferase reporter signal,[4],0.962 ± 0.03
same,TCF/Wnt firefly luciferase reporter signal,[5],0.9945 ± 0.0078
CC(C)C1=C2[C@H]3CCC4[C@@H]5[C@H](O[C@@H]6OC[C@@H](O)[C@H](O[C@@H]4O)C65O)[C@]3(C)CC[C@@]2(C)CC1 (stereo not given in full),cell viability,[1],0.915 ± 0.067
same,cell viability,[2],0.862 ± 0.11
same,cell viability,[3],0.938 ± 0.011
same,TCF/Wnt firefly luciferase reporter signal,[4],0.873 ± 0.014
same,TCF/Wnt firefly luciferase reporter signal,[5],0.968 ± 0.045
CCCN(CCC)S(=O)(=O)c1ccc(C(=O)O)cc1,cell viability,[1],1.03 ± 0.054
same,cell viability,[2],1.1 ± 0.078
same,cell viability,[3],1.1 ± 0.078
same,TCF/Wnt firefly luciferase reporter signal,[4],1.12 ± 0.21
same,TCF/Wnt firefly luciferase reporter signal,[5],1.115 ± 0.0071
OC[C@@H](O)[C@@H](O[C@@H]1O[C@H](CO)[C@@H](O)[C@H](O)[C@H]1O)[C@H](O)[C@@H](O)CO,cell viability,[1],0.959 ± 0.058
same,cell viability,[2],1.01 ± 0.058
same,cell viability,[3],1.01 ± 0.03
same,TCF/Wnt firefly luciferase reporter signal,[4],1.08 ± 0.12
same,TCF/Wnt firefly luciferase reporter signal,[5],1.11 ± 0.014

# From the supplement of paper PMC6522484
